Results published in publication PMC4336329 (PLoS ONE, 2015).
Screen size: about 310,000 compounds; about 14,000 (4.5%) showed an effect of 50% or more. Effects have a minus sign here. Shown is part of a subset that was picked to be rich in strong results.

These molecules were tested against human ether-à-go-go-related gene (hERG) potassium channel (human, UniProt Q12809) (assay: primary screen, population patch clamp on CHO cells stably expressing hERG; higher = less effect of the substance).
Experimental: Briefly, Chinese hamster ovary (CHO) cells stably expressing the hERG channel were dislodged from tissue culture flasks and dispensed into PPC plates. […] During the recording, background leak currents were estimated by a 100 ms step to -80 mV from an initial holding potential of -70 mV and subtracted from the subsequent current measurement. The campaign was conducted in two phases using slight differences in recording protocol. In the first phase, the initial voltage pulse used a 100 ms step to -30 mV from a holding potential of -70 mV, a 2 s conditioning step to +25 mV, and a 2 s test step to -30 mV. During the second phase of the screen, the potential during the conditioning step was raised to +45 mV. In both phases of the campaign, a secondary voltage pulse was applied using the same parameters as the second phase initial pulse. The initial and secondary pulses were applied in the absence of compound, and upon application of 1 μM and 10 μM test concentrations. […]
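Further: peak tail current of the secondary pulse compared with the same well before compound.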

human ether-à-go-go-related gene (hERG) potassium channel, sequence (Q12809 whole entry, looked up): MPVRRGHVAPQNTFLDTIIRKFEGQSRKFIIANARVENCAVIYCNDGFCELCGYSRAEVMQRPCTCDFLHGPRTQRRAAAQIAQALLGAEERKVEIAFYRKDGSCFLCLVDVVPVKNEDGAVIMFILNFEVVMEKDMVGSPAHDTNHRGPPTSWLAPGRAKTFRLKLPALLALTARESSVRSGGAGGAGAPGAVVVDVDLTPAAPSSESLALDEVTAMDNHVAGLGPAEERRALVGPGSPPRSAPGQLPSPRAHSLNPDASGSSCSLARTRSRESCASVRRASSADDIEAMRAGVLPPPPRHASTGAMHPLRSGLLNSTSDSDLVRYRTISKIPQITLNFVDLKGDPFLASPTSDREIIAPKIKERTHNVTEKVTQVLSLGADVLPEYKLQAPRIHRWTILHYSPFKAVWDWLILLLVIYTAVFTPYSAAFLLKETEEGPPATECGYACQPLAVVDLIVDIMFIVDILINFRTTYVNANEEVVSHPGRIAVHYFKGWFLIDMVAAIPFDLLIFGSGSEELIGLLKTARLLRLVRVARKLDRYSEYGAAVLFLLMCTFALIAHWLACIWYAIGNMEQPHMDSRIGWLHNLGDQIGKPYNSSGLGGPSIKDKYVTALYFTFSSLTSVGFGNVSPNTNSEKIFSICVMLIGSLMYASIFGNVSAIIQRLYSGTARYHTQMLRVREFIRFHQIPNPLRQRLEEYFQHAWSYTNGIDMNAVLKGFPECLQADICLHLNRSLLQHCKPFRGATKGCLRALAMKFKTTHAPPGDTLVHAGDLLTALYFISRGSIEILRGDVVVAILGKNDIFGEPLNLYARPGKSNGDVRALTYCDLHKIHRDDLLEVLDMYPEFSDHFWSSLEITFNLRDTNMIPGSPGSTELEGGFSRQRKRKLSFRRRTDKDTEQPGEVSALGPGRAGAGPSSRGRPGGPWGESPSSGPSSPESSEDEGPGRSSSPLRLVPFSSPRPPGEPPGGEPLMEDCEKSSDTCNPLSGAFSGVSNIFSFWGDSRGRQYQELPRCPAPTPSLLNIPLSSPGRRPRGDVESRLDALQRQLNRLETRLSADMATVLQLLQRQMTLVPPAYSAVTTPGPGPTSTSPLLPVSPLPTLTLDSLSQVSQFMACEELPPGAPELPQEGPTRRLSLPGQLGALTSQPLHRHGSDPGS

Row | Compound | hERG current change (%, negative = inhibition) at 10uM [%]
1 | Cc1c(NC(=O)/C(C#N)=C/c2ccc(-c3ccc(Cl)cc3)o2)c(=O)n(-c2ccccc2)n1C | -41.5
2 | COc1ccc(CCNC(=O)c2ccc3c(=O)n(Cc4ccco4)c(=S)[nH]c3c2)cc1OC | 17.2
3 | CCc1ccc(NC(=O)CSc2ccc(-c3ccco3)nn2)cc1 | -16.6
4 | Brc1cccc(OCCN2CCOCC2)c1.O=C(O)C(=O)O | 19
5 | Cc1ccc(CSc2ccc3nnc(-c4ccccn4)n3n2)cc1 | -71.8
6 | Cc1cccc(C(=O)Nc2cccc(C(=O)Nc3cc(C)ccn3)c2)c1 | 7.29
7 | CC(C)c1nnc(NC(=O)CC(=O)Nc2ccccc2C(=O)O)s1 | 4.72
8 | O=C1N(Cc2cccnc2)C[C@@H]2C[C@@H](c3cccc(Oc4ccccc4)c3)N3CCC[C@@]123 | -59.4
9 | CN(CCOc1ccc(Cl)cc1)CC(O)c1ccccc1.O=C(O)C(=O)O (stereo not shown) | -60.4
10 | O=C(Nc1ccncc1)c1cc(S(=O)(=O)N2CCOCC2)ccc1Cl | -46.6
11 | COCCn1c(SCC(=O)Nc2ccccc2OC)nc2ccccc21 | -25.4
12 | CC(=O)c1ccc(C(=O)NC2CCCN(Cc3ccc(Cl)cc3)C2)s1 (stereo not shown) | -66.4
13 | O=[N+]([O-])c1cccc(CSc2nc3ccccc3[nH]2)c1 | -15.6
14 | CC1CCCCN1CCNC(=O)CCc1nnc2n(Cc3ccccc3)c(=O)c3ccccc3n12 (stereo not shown) | -51.6
15 | CCOC(=O)N1CCC(N2CCN(S(=O)(=O)c3ccc(C)cc3)CC2)CC1.O=C(O)C(=O)O | -19.1
16 | Cc1csc(SCC(=O)NC2CCCCC2)n1 | -1.79
17 | Cl.O=C(CN1CCCC(O)C1)N1c2ccccc2Sc2ccc(C(F)(F)F)cc21 (stereo not shown) | -7.16
18 | O=C(Nc1nncs1)Oc1ccccc1 | 8.98
19 | COc1ccc(S(=O)(=O)N2CCN(CC(=O)Nc3cc(C(F)(F)F)ccc3Cl)CC2)cc1 | -4.6
20 | Cc1cc(S(=O)(=O)Nc2ccc(C(=O)NCC(c3ccco3)N3CCCCC3)cc2)ccc1F (stereo not shown) | -41.2
21 | O=C(c1ccc(Cl)cc1)C1CCCN(Cc2cccc3cccnc23)C1 (stereo not shown) | -75.9
22 | O=C(O)c1ccc(S(=O)(=O)N2CCCc3ccccc32)cc1 | 19.7
23 | Cc1ccc(OCC(O)CN2CCN(c3ccc(C)cc3)CC2)cc1 (stereo not shown) | -28
24 | Cc1ccc(C(=O)CSc2nc(N)cc(=O)[nH]2)cc1 | 2.68
25 | CCOc1ccc(S(=O)(=O)NCCC(=O)N(C)Cc2cccs2)cc1 | -20.9
26 | O=[N+]([O-])c1ccc(Cc2cncc(O)c2)cc1 | -17.3
27 | COc1ccc(S(=O)(=O)Cc2ccc(C(=O)NC3CCCCC3)o2)cc1 | -2.17
28 | CN(c1ccc(OCC(=O)OCC(=O)Nc2ccc(Br)cc2)cc1)S(=O)(=O)c1cccs1 | -0.388

Row | Compound | hERG current change (%, negative = inhibition) at 10uM [%]
29 | COc1ccc(CCN(C)C(=O)c2ccc(C)c(S(=O)(=O)N3CCCCC3)c2)cc1OC | -20.9
30 | Cc1nc(N2CCC(C(N)=O)CC2)c2c(-c3cccs3)csc2n1 | -0.812
31 | COc1cccc(N2CCN(CC(=O)NCc3cccs3)CC2)c1 | -3.18
32 | COc1ccc(Cl)cc1NC(=S)NCc1ccccn1 | 9
33 | CC(C)C12CN3CCN(CC(C3)/C1=N\NC(=O)Nc1ccccc1)C2 | -16.1
34 | COc1ccc(/C=C(\NC(=O)c2ccc(C)cc2)C(=O)NCCCn2ccnc2)cc1OC | 8.48
35 | COc1ccc(C(=S)N2CCOCC2)cc1OS(=O)(=O)c1ccc(Br)cc1 | -70
36 | CCCCn1c(O)c(C(CC)=NCc2ccco2)c(=O)[nH]c1=O | -35.4
37 | Cc1ccc(OCC(=O)Oc2c(C)cccc2C)cc1 | 16.8
38 | Cc1ccc(-c2cc(-c3ccccc3Cl)c(C#N)c(N)n2)o1 | 3.05
39 | COc1ccc(-c2oc3ncn(Cc4ccco4)c(=N)c3c2-c2ccc(OC)cc2)cc1 | -49.4
40 | COc1ccccc1N1CCN(S(=O)(=O)c2cn(C)nc2C)CC1 | -2.6
41 | COc1ccccc1N1CCN(c2ncnc3sc(C(=O)NCC4CCCO4)c(C)c23)CC1 (stereo not shown) | -5
42 | CCCn1c(=NC(C)=O)c(C(=O)OCC)cc2c(=O)n3ccccc3nc21 | -9.98
43 | COc1ccc(-n2nc(C(=O)NCc3ccco3)c3ccccc3c2=O)cc1 | -17.1
44 | O=C(c1ccccc1)N1CCN(C(=O)c2ccc([N+](=O)[O-])cc2)CC1 | -53.9
45 | COc1ccc(OCC(=O)N/N=C(\C)c2ccc(-n3ccnc3)cc2)cc1 | -42.6
46 | Cc1cnc(CN2CCc3c([nH]c4ccccc34)C2C2CCCCC2)[nH]1 (stereo not shown) | -62.6
47 | Cc1ccccc1NC(=S)N1CCC(C(=O)c2ccc(F)cc2)CC1 | -45
48 | CCCCn1c(SCC(=O)NC(C)CC)nc2ccc(N3CCOCC3)cc2c1=O (stereo not shown) | -12.8
49 | O=C(CCS(=O)(=O)c1ccccc1)N1CCN(c2cccc(C(F)(F)F)c2)CC1 | -43.1
50 | CNC(=O)COC(=O)c1cc(-c2ccccc2)nn1-c1ccccc1 | -5.35
51 | COc1ccc(-c2cc(C(=O)NCC3CCCO3)c3ccccc3n2)cc1 (stereo not shown) | -10.7
52 | O=C(Nc1cc(C(F)(F)F)ccc1N1CCOCC1)c1cnccn1 | -2.15
53 | CCN(CC)CCNC(=O)CNC(=S)N(CCCN1CCOCC1)Cc1cccs1 | 15.7
54 | CCOC(=O)c1c(O)c2ccccc2oc1=O | -18.7
55 | CCOC(=O)c1sc(NC(=O)c2sc(C)nc2C)nc1C | -4.49
